Screening data (PubChem)
G6PDH CS: inhibits Leuconostoc G6PDH, flagging false hits in G6PDH-based assays; Purified L. mesenteroides G6PDH, diaphorase/resazurin coupled fluorescence, 45 min; inhibition, % at 5 µM; 0.12% of 200,000 active; in the data active means inhibition above about 50%
HDAC3 inhib: inhibitors of human histone deacetylase 3. O15379. recombinant HDAC3, fluorogenic peptide/trypsin coupled, fluorescence. inhibition, % at 8.3 µM. 0.15% of 320,000 active. AID 2718; in the data active means inhibition above about 26%, passing the limit was not always enough; inconclusive means no clear call, values can overlap the other calls
PfM18AAP inh: blocks P. falciparum M18 aspartyl aminopeptidase. recombinant PfM18AAP, H-Glu-NHMec fluorogenic cleavage. inhibition, % at 7.35 µM. 1.2% of 290,000 active. AID 1822;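 active means inhibition above the campaign mean inhibition over all tested compounds plus 3 SD, cut at about 28% in these data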
UBC9 SUMO inh: inhibitors of human SUMOylation (UBC9) | 0.36% of 290,000 active | AID 2006 | HTRF SUMOylation assay, SAE1/SAE2 + UBC9, in vitro | inhibition, % at 35 µM | P63279; in the data active means inhibition above about 50%, passing the limit was not always enough; inconclusive means no clear call, values can overlap the other calls
PHOSPHO1 inh: blocks human PHOSPHO1 phosphatase activity. Q8TCT1. recombinant PHOSPHO1, absorbance phosphatase assay. inhibition, % at 13.3 µM. 1.1% of 290,000 active. AID 1565; in the data active means inhibition above about 60%
p97 inhibitor: inhibitors of human p97 ATPase; recombinant p97 ATPase, Kinase-Glo ATP luminescence, 3 h; 0.42% of 220,000 active; inhibition, % at 8 µM; in the data active means inhibition above about 15%
Target sequence (P55072 whole entry, looked up): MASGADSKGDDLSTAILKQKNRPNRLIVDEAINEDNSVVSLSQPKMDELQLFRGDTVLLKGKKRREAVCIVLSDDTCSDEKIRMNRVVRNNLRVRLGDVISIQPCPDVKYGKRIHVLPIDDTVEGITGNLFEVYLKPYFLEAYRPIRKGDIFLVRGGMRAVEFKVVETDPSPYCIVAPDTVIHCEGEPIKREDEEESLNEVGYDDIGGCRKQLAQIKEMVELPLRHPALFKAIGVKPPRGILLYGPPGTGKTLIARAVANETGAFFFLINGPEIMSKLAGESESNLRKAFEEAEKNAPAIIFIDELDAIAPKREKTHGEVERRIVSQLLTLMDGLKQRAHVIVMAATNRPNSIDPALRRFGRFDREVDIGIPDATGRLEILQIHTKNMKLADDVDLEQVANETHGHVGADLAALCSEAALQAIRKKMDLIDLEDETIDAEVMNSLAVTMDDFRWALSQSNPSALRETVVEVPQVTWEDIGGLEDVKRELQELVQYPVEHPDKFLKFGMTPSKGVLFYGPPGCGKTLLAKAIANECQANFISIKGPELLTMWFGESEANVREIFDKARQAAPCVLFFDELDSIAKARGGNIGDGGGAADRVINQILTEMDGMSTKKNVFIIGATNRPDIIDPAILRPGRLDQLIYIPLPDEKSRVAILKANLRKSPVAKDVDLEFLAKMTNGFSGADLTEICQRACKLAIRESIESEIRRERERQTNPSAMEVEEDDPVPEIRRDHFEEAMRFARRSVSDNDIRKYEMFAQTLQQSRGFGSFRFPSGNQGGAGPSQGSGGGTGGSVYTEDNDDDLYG
Of the large screens only hits and unclear results are named; the others gave an inactive call. A selection: hits, their analogues and other compounds. The true share with any hit is near 2.5%.

N#Cc1c2c(c(=S)n(-c3ccccc3)c1N)CCCC2	PHOSPHO1 inh 61
O=C(O)C1Nc2c(cccc2C(F)(F)F)C2C=CCC12 (configuration not stated)	none (no result: G6PDH CS, p97 inhibitor)
COc1ccc(CC(=O)OCc2cc3ccc(C)cc3[nH]c2=O)cc1	PHOSPHO1 inh 61.4
CCN(CC)c1ccc(NC(=O)c2ccc(Br)o2)cc1	PHOSPHO1 inh 71
c1ccc2[nH]c(NCCCN3CCOCC3)nc2c1	none
COc1ccc(C(=O)NCc2nnc(SCC(=O)Nc3cc(C)on3)o2)cc1OC	PfM18AAP inh 30
C/C(=N/Nc1ncc(C(F)(F)F)cc1Cl)c1ccncc1	none
Cc1ccc(Nc2nc(Cl)nc(N(C)C#N)n2)cc1	p97 inhibitor 21
Cn1ncc(Cl)c1C(=O)N1CCN(c2ncccn2)CC1	PHOSPHO1 inh 63
Cc1ccc(C(C[N+](=O)[O-])c2c(C)[nH]n(-c3ccccc3)c2=O)cc1 (configuration not stated)	UBC9 SUMO inh 71
CC1CCN(C(=O)CSc2nncn2-c2ccccn2)CC1	PHOSPHO1 inh 74
S=c1[nH]nc(CN2CCCCC2)n1-c1ccc(Cl)cc1	none
CC(=O)c1cc(CN2CCC(C(=O)Nc3ccc(-n4nc(C)cc4C)cc3)CC2)cs1	none (no result: G6PDH CS, p97 inhibitor)
O=C(c1ccc2c3c(cccc13)CC2)C1CCCN(Cc2cccnc2)C1 (configuration not stated)	none
Cc1csc(NC(=O)CSc2nnc(-c3cc(C)on3)o2)n1	none
OCCn1nc2c3ccccc3nc-2n(-c2ccccc2)c1=S	PHOSPHO1 inh 76
CCOc1cccc(C(=O)Nc2ccc(N(CC)CC)cc2)c1	PHOSPHO1 inh 70
O=C(N/N=C/c1ccncc1)c1cccc(N/N=C/c2ccncc2)c1	none
CCCNC(=O)CN1C(=O)COc2ccc(S(=O)(=O)N3CC(C)CC(C)C3)cc21 (configuration not stated)	PHOSPHO1 inh 74 (no result: G6PDH CS, p97 inhibitor)
CC(C)(C)OC(=O)NCCCCCNC(=O)c1[nH]cnc1C(=O)N[C@@H](Cc1ccccc1)C(=O)OC(C)(C)C	HDAC3 inhib 28 (no result: G6PDH CS, PfM18AAP inh, UBC9 SUMO inh, PHOSPHO1 inh, p97 inhibitor)
CCOC(=O)c1c(C)[nH]c(C(=O)N/N=C/c2ccc(OC)c(OC)c2)c1C	PHOSPHO1 inh 75 (no result: G6PDH CS, p97 inhibitor)
CCN(CC)S(=O)(=O)c1cc(NC(=O)Cn2ncc(Cl)c(Cl)c2=O)ccc1C	UBC9 SUMO inh 66 (no result: G6PDH CS, HDAC3 inhib)
CC1CCCCC1NC(=O)COC(=O)c1cc(=O)c2ccccc2o1 (configuration not stated)	none
CC[C@]1(c2ccccc2)C(=O)N(C(=O)OC)N1C(=O)OC	HDAC3 inhib 44 (no result: G6PDH CS, p97 inhibitor)
C=CCNC(=O)C1CC(=O)N(c2ccc(OCC(=O)Nc3ccc(Cl)cc3)cc2)C1 (configuration not stated)	none (no result: G6PDH CS, p97 inhibitor)
Cc1ccc(-c2csc3ncn(C(C)C(=O)O)c(=O)c23)cc1 (configuration not stated)	none (no result: G6PDH CS, p97 inhibitor)
Cc1cc(C)n2nc(-c3sccc3-n3c(C)ccc3C)cc2n1	none
CCOC(=O)C(=NC(C)CC)NNc1ccc(Br)cc1 (configuration not stated)	PfM18AAP inh 30
O=C(N/N=C/c1ccc(OC(=O)c2ccc([N+](=O)[O-])cc2)cc1)c1cccnc1	PHOSPHO1 inh 62.8 (no result: G6PDH CS, p97 inhibitor)
Cc1ccc(O)c(C(=O)c2cc(C#N)c(=O)n(CC3CCCO3)c2)c1 (configuration not stated)	none
Cn1cc(C(=O)C(=O)NC2CCCCC2)c2ccccc21	none (no result: G6PDH CS, p97 inhibitor)
COc1ccccc1C(=O)NCCC(=O)NNC(=O)Cn1ccc(C(F)(F)F)n1	none (no result: G6PDH CS, PfM18AAP inh, UBC9 SUMO inh, PHOSPHO1 inh, p97 inhibitor)
Cc1cc(Nc2cccc(F)c2)nc(-c2ccccc2O)n1	none (no result: HDAC3 inhib)
COCC(C)n1c(C)cc(C(=O)CSc2nnc(N)s2)c1C (configuration not stated)	PHOSPHO1 inh 99.2
COc1ccc(CC(=O)NNC(=O)c2ccccn2)cc1	none (no result: G6PDH CS, p97 inhibitor)
Oc1cccc2cnccc12	none (no result: G6PDH CS)
CCO/C(=C/c1sc2ccc(OC)cc2[n+]1CCCS(=O)(=O)[O-])CC	none
COc1ccc([N+](=O)[O-])cc1NCc1ccccc1C	PHOSPHO1 inh 60
CCOc1ncccc1C(=O)NNC(=O)CSc1ccc(Cl)cc1	none (no result: G6PDH CS, PfM18AAP inh, UBC9 SUMO inh, PHOSPHO1 inh, p97 inhibitor)
O=C(O)C1Nc2ccc(OC(F)(F)F)cc2C2C=CCC12 (configuration not stated)	none (no result: G6PDH CS, PfM18AAP inh, UBC9 SUMO inh, PHOSPHO1 inh, p97 inhibitor)
CCN(CC)c1ccc(NC(=O)Nc2cccc(C(C)=O)c2)cc1	PHOSPHO1 inh 74
Cc1cc(C)n2nc(-c3sccc3-n3cccc3)cc2n1	PHOSPHO1 inh 62
CC(C)NC(=O)[C@H]1N2C(=O)c3ccccc3C2SC1(C)C (some centres not stated)	none (no result: G6PDH CS, p97 inhibitor)
CN(C(=O)OC(C)(C)C)c1ccc(-c2nc3ccccc3s2)cc1	none (no result: G6PDH CS, PfM18AAP inh, UBC9 SUMO inh, PHOSPHO1 inh, p97 inhibitor)
COc1cc(NCCCCCCCN)c2ncccc2c1	G6PDH CS 53, UBC9 SUMO inh 52
Cc1[nH]n(-c2ccccc2)c(=O)c1C(C[N+](=O)[O-])c1ccc(F)cc1 (configuration not stated)	PfM18AAP inh 30, UBC9 SUMO inh 88
COc1ccc(-n2c(SCC(=O)NCC3CCCO3)nc3ccccc32)cc1 (configuration not stated)	PHOSPHO1 inh 78
COc1cc2oc(-c3ccc(O)cc3)cc(=O)c2c(OC)c1O	PfM18AAP inh 33.0 (no result: G6PDH CS, HDAC3 inhib)
CC(C)c1ccc(O)c(N)c1	HDAC3 inhib inconclusive
COc1ccc(CNCc2c(O)c(Cl)cc3c(C)c(C)c(=O)oc23)c(OC)c1	none (no result: G6PDH CS, p97 inhibitor)
O=C(CCCSc1ccccc1)Nc1nc(-c2ccco2)c(-c2ccco2)s1	UBC9 SUMO inh 79
O=C(CC1C(=O)NCCN1Cc1ccc(-c2ccccc2)cc1)NCC1CC1 (configuration not stated)	PHOSPHO1 inh 60.1
CC1CN(C(=O)C2CCCC2)C(C)CN1C(=O)C1CCCC1 (configuration not stated)	PHOSPHO1 inh 60
O=C(CSc1nnc(NC2CC2)s1)NN1C(=O)NC2(CCCCC2)C1=O	none (no result: G6PDH CS, PfM18AAP inh, UBC9 SUMO inh, PHOSPHO1 inh, p97 inhibitor)
CC1(C)Oc2ccc3ccc(=O)oc3c2/C(=C/N)C1=O	PHOSPHO1 inh 73
CCN(CC)CCCNC1=C(Cl)C(=O)c2ccccc2C1=O	G6PDH CS 54
CN(C)S(=O)(=O)c1ccc(Cl)c(C(=O)OCC(=O)c2ccco2)c1	none (no result: G6PDH CS, PfM18AAP inh, UBC9 SUMO inh, PHOSPHO1 inh, p97 inhibitor)
Cn1c(=O)c2[nH]c(-c3ccccc3Cl)c(O)c2n(C)c1=O	PfM18AAP inh 44.2 (no result: HDAC3 inhib)
COCCn1c(C)cc(C2=NNC(=Nc3ccc(OC)cc3)SC2)c1C	none
c1coc(C2=Nc3cccc4cccc(c34)N2)c1	UBC9 SUMO inh 94
CCn1nc(NS(=O)(=O)c2ccc(NC(C)=O)cc2)c2cc3ccccc3nc21	PHOSPHO1 inh 65 (no result: G6PDH CS, p97 inhibitor)
COc1cc(OC)cc(-c2nnc(NC(=O)c3ccc4c(c3)OCCO4)o2)c1	PHOSPHO1 inh 62.9 (no result: G6PDH CS, p97 inhibitor)
N#C/C(=C/c1ccccc1)C(=O)NCc1ccccc1	PHOSPHO1 inh 64
Cc1c(NC(=O)CN2CCN(c3ccc([N+](=O)[O-])cc3)CC2)c(=O)n(-c2ccccc2)n1C	none
C=C(C)CN=c1scc(C)n1/N=C/c1ccco1	none
CC(C)N1CC(COc2ccc(Cl)cc2Cl)OC1=O (configuration not stated)	none (no result: G6PDH CS, p97 inhibitor)
CCC(=O)Nc1cc2nn(-c3ccc(OC)cc3)nc2cc1C	none
O=C1C(N2CCOCC2)=C(n2nnc3ccccc32)C(=O)c2ccccc21	G6PDH CS 60.7
